PubChem BioAssay (NCI)
About 79,000 compounds went through this panel and 15% of them were active in at least one assay; those are over-represented in the sample as a whole. Active and inactive are the calls of the source. No stated cut-off is given here; in the data, active means growth inhibition above about 70%; inactive means the rest.

Key:
[1] = NCI Yeast Anticancer Drug Screen. Data for the wt1 strain (AID 149);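 further: 0% = growth of vehicle-treated wt1 cultures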; conditions: S. cerevisiae wt1 strain (SPY 50644) growth inhibition, stronger effect = higher value
How it was run: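 Yeast wt1 strain exposed to compounds; growth inhibition measured relative to vehicle-treated controls.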

[2] = NCI Yeast Anticancer Drug Screen. Data for the mgt1 strain (AID 153); conditions: S. cerevisiae mgt1 mutant growth inhibition, stronger effect = higher value
How it was run: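 Read-out: yeast growth inhibition vs vehicle control. Strain mgt1, drawn from a panel altered in DNA damage repair or cell cycle control.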

[3] = NCI Yeast Anticancer Drug Screen. Data for the rad50 strain (AID 155);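 further: 0% = growth of vehicle-only cultures of the same strain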; conditions: S. cerevisiae rad50 strain growth inhibition, stronger effect = higher value
How it was run: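 Yeast carrying a defined DNA repair defect were exposed to test compounds, and growth was compared with vehicle-treated controls to give percent inhibition.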

[4] = NCI Yeast Anticancer Drug Screen. Data for the mec2-1 strain (AID 157); conditions: S. cerevisiae mec2-1 strain, stronger effect = higher value
How it was run: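 Cells of the genetically defined mec2-1 yeast strain are incubated with test compound. Inhibition of growth is calculated against vehicle-treated controls.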

[5] = NCI Yeast Anticancer Drug Screen. Data for the rad14 strain (AID 159);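 further: 0% = growth of vehicle-treated control cultures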; conditions: S. cerevisiae rad14 strain growth inhibition, stronger effect = higher value
How it was run: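 Yeast cells carrying a defined DNA-repair defect were exposed to compounds, and growth inhibition was calculated relative to vehicle-treated control cultures.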

[6] = NCI Yeast Anticancer Drug Screen. Data for the sgs1 mgt1 strain (AID 161);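 further: 0% = growth of cultures given vehicle only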; conditions: S. cerevisiae sgs1 mgt1 strain, stronger effect = higher value
How it was run: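 Genetically altered yeast, compound exposure, growth inhibition relative to vehicle.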

[7] = NCI Yeast Anticancer Drug Screen. Data for the CLN2oe strain (AID 163);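 further: 0% = growth of vehicle-only control cultures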; conditions: S. cerevisiae CLN2oe strain, stronger effect = higher value
How it was run: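 Strain altered in cell-cycle control, incubated with compound; growth compared to solvent-treated controls.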

[8] = NCI Yeast Anticancer Drug Screen. Data for the cln2 rad14 strain (AID 165);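 further: 0% = growth equal to vehicle treated cultures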; conditions: S. cerevisiae cln2 rad14 strain, stronger effect = higher value
How it was run: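 The screen exposed genetically defined yeast (cln2 rad14) to test compounds and scored growth inhibition relative to vehicle-treated controls.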

[9] = NCI Yeast Anticancer Drug Screen. Data for the bub3 strain (AID 167); conditions: S. cerevisiae bub3 mutant strain, stronger effect = higher value
How it was run: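 Compounds were applied to a genetically altered yeast strain carrying a cell-cycle control defect. Growth inhibition was scored against vehicle-treated controls.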

[10] = NCI Yeast Anticancer Drug Screen. Data for the wt2 strain (AID 169);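 further: 0% = growth of vehicle-treated yeast cultures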; conditions: S. cerevisiae wt2 strain growth inhibition, stronger effect = higher value
How it was run: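 Steps: yeast strain treated with compound; growth recorded; inhibition calculated relative to cultures given vehicle alone.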

[11] = NCI Yeast Anticancer Drug Screen. Data for the mlh1 strain (AID 171);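 further: 0% = growth of vehicle-treated control cultures of the same strain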; conditions: S. cerevisiae mlh1 strain growth inhibition, stronger effect = higher value
How it was run: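 Yeast screen: mutant strain plus compound, growth scored against vehicle control wells.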

[12] = NCI Yeast Anticancer Drug Screen. Data for the sgs1 strain (AID 173);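 further: 0% = growth of vehicle-only control cultures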; conditions: S. cerevisiae sgs1 mutant, stronger effect = higher value
How it was run: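 Inhibition of yeast growth served as the measure. The mutant strain was treated with each compound, and growth was normalised to cultures receiving vehicle alone.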

[13] = NCI Yeast Anticancer Drug Screen. Data for the mlh1 rad18 strain (AID 175); conditions: S. cerevisiae mlh1 rad18 strain growth inhibition, stronger effect = higher value
How it was run: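 Compound-treated yeast growth, normalised to vehicle controls. Strain bears defined DNA repair mutations.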

[14] = NCI Yeast Anticancer Drug Screen. Data for the rad18 strain (AID 177); conditions: S. cerevisiae rad18 mutant growth inhibition, stronger effect = higher value
How it was run: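 Inhibition values reflect reduced yeast growth compared with vehicle-treated controls, using a strain engineered with a DNA damage repair defect.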

[15] = NCI Yeast Anticancer Drug Screen. Data for the rad50EPP+ strain (AID 151);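 further: 0% = growth of vehicle-treated control cultures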; conditions: S. cerevisiae rad50 mutant strain, stronger effect = higher value
How it was run: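 Strain rad50EPP+; compound exposure; % growth inhibition vs vehicle.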

[16] = at 5.0 µM (retest, dose inferred, filed as 0.5)
[17] = at 50.0 µM (retest, dose inferred, filed as 5.0)

Measured: growth inhibition

CC(C)(C(=O)NN)c1ccccc1
inactive: [1]; at 1.2 µM 2% | [1]; at 3.7 µM 9% | [1]; at 11.0 µM 34% | [1]; at 33.0 µM 52% | [2]; at 1.2 µM 4% | [2]; at 3.7 µM 10% | [2]; at 11.0 µM 22% | [2]; at 33.0 µM 54% | [3]; at 1.2 µM 3% | [3]; at 3.7 µM 5% | [3]; [16] 14% | [3]; at 11.0 µM 22% | [3]; at 33.0 µM 40% | [3]; at 50.0 µM 52.9% | [4]; at 1.2 µM 0% | [4]; at 3.7 µM 1% | [4]; [16] 11% | [4]; at 11.0 µM 24% | [4]; at 33.0 µM 53% | [4]; at 50.0 µM 9.5% | [5]; at 1.2 µM -1% | [5]; at 3.7 µM -4% | [5]; at 11.0 µM 3% | [5]; at 33.0 µM 21% | [5]; at 100.0 µM 58% | [6]; [16] 14% | [6]; at 50.0 µM 14.9% | [7]; at 1.2 µM -7% | [7]; at 3.7 µM -1% | [7]; at 11.0 µM 27% | [7]; at 33.0 µM 51% | [8]; [16] 20% | [8]; at 50.0 µM 55.5% | [9]; at 1.2 µM -3% | [9]; at 3.7 µM 0% | [9]; [16] -14% | [9]; at 11.0 µM 34% | [9]; at 50.0 µM 52% | [10]; at 1.2 µM 1% | [10]; at 3.7 µM 10% | [10]; at 11.0 µM 28% | [10]; at 33.0 µM 42% | [11]; at 1.2 µM 3% | [11]; at 3.7 µM 5% | [11]; at 11.0 µM 21% | [11]; at 33.0 µM 46% | [12]; at 1.2 µM 0% | [12]; at 3.7 µM 13% | [12]; at 11.0 µM 41% | [13]; [16] 63% | [13]; at 50.0 µM 62.9% | [14]; at 1.2 µM 2% | [14]; at 3.7 µM 8% | [14]; at 11.0 µM 46%
active: [1]; at 100.0 µM 78% | [2]; at 100.0 µM 90% | [3]; [17] 99% | [3]; at 100.0 µM 82% | [4]; [17] 95% | [4]; at 100.0 µM 83% | [6]; [17] 98% | [7]; at 100.0 µM 81% | [8]; [17] 88% | [9]; at 33.0 µM 70% | [9]; [17] 97% | [9]; at 100.0 µM 94% | [10]; at 100.0 µM 83% | [11]; at 100.0 µM 91% | [12]; at 33.0 µM 71% | [12]; at 100.0 µM 94% | [13]; [17] 99% | [14]; at 33.0 µM 70% | [14]; at 100.0 µM 92%

O=c1oc(C(C(F)(F)F)C(F)(F)F)nc2ccccc12
active: [3]; [17] 72% | [4]; [17] 83% | [4]; at 50.0 µM 70.2% | [13]; [17] 88%
inactive: [15]; at 1.2 µM 22% | [15]; at 3.7 µM 30% | [15]; at 11.0 µM 35% | [15]; at 33.0 µM 43% | [15]; at 100.0 µM 51% | [3]; at 1.2 µM 33% | [3]; at 3.7 µM 27% | [3]; [16] 10% | [3]; at 11.0 µM 25% | [3]; at 33.0 µM 29% | [3]; at 50.0 µM 36.1% | [3]; at 100.0 µM 29% | [4]; at 1.2 µM 13% | [4]; at 3.7 µM 27% | [4]; [16] 7% | [4]; at 11.0 µM 23% | [4]; at 33.0 µM 29% | [4]; at 100.0 µM 34% | [5]; at 1.2 µM 16% | [5]; at 3.7 µM 21% | [5]; at 11.0 µM 26% | [5]; at 33.0 µM 29% | [5]; at 100.0 µM 42% | [6]; [16] -5% | [6]; [17] 12% | [6]; at 50.0 µM 12.7% | [7]; at 1.2 µM 18% | [7]; at 3.7 µM 12% | [7]; at 11.0 µM 26% | [7]; at 33.0 µM 1% | [7]; at 100.0 µM 15% | [8]; [16] 23% | [8]; [17] 33% | [8]; at 50.0 µM 12.3% | [9]; at 1.2 µM 3% | [9]; at 3.7 µM 13% | [9]; [16] -27% | [9]; at 11.0 µM 20% | [9]; at 33.0 µM -5% | [9]; [17] -6% | [9]; at 50.0 µM 16.6% | [9]; at 100.0 µM 15% | [10]; at 1.2 µM -3% | [10]; at 3.7 µM -5% | [10]; at 11.0 µM -7% | [10]; at 33.0 µM 2% | [10]; at 100.0 µM 32% | [11]; at 1.2 µM 16% | [11]; at 3.7 µM 12% | [11]; at 11.0 µM 17% | [11]; at 33.0 µM 20% | [11]; at 100.0 µM 32% | [12]; at 1.2 µM 26% | [12]; at 3.7 µM 39% | [12]; at 11.0 µM 40% | [12]; at 33.0 µM 43% | [12]; at 100.0 µM 46% | [13]; [16] 15% | [13]; at 50.0 µM 50.6% | [14]; at 1.2 µM 22% | [14]; at 3.7 µM 15% | [14]; at 11.0 µM 20% | [14]; at 33.0 µM 19% | [14]; at 100.0 µM 30%

CCOC(=O)c1[nH]c2cccc3c2c1CC(Br)C3=O (centres undefined)
active: [2]; at 100.0 µM 88% | [3]; [17] 92% | [3]; at 50.0 µM 89.8% | [3]; at 100.0 µM 76% | [4]; at 33.0 µM 80% | [4]; [17] 96% | [4]; at 50.0 µM 91.3% | [4]; at 100.0 µM 87% | [6]; [17] 96% | [6]; at 50.0 µM 83.3% | [9]; [17] 93% | [9]; at 50.0 µM 76% | [9]; at 100.0 µM 78% | [10]; at 11.0 µM 81% | [10]; at 33.0 µM 97% | [10]; at 100.0 µM 97% | [11]; at 100.0 µM 83% | [12]; at 100.0 µM 80% | [13]; [16] 82% | [13]; [17] 96% | [13]; at 50.0 µM 89.4% | [14]; at 33.0 µM 74% | [14]; at 100.0 µM 89%
inactive: [15]; at 1.2 µM -31% | [15]; at 3.7 µM -1% | [15]; at 11.0 µM -12% | [15]; at 33.0 µM 34% | [15]; at 100.0 µM 62% | [2]; at 1.2 µM -33% | [2]; at 3.7 µM 0% | [2]; at 11.0 µM -4% | [2]; at 33.0 µM 67% | [3]; at 1.2 µM -15% | [3]; at 3.7 µM -34% | [3]; [16] 45% | [3]; at 11.0 µM -12% | [3]; at 33.0 µM 57% | [4]; at 1.2 µM -6% | [4]; at 3.7 µM 3% | [4]; [16] 46% | [4]; at 11.0 µM 14% | [5]; at 1.2 µM 0% | [5]; at 3.7 µM -8% | [5]; at 11.0 µM -9% | [5]; at 33.0 µM 4% | [5]; at 100.0 µM 58% | [6]; [16] 66% | [7]; at 1.2 µM -48% | [7]; at 3.7 µM -44% | [7]; at 11.0 µM -69% | [7]; at 33.0 µM -39% | [7]; at 100.0 µM 67% | [8]; [16] 6% | [8]; [17] 60% | [8]; at 50.0 µM 50.6% | [9]; at 1.2 µM -46% | [9]; at 3.7 µM -39% | [9]; [16] 56% | [9]; at 11.0 µM -29% | [9]; at 33.0 µM 32% | [10]; at 1.2 µM -28% | [10]; at 3.7 µM 2% | [11]; at 1.2 µM -27% | [11]; at 3.7 µM -19% | [11]; at 11.0 µM -11% | [11]; at 33.0 µM 53% | [12]; at 1.2 µM -8% | [12]; at 3.7 µM 14% | [12]; at 11.0 µM 27% | [12]; at 33.0 µM 68% | [14]; at 1.2 µM -39% | [14]; at 3.7 µM -22% | [14]; at 11.0 µM 2%
